Among the data in the supplement of paper PMC11150407 are cell viability values, retold here.

Where a name gives a salt, the structure may show the parent alone. The campaign covered roughly 2,100 compounds. About 180 (8.6%) showed an effect of 50% or more. The entries come from a sample that favours strong results as a whole.

As usually defined, the cell viability is a read-out of living cells in per cent, often relative to untreated cells.

This assay has as its system MOLM1 and UCSD/AML1 (averaged). Nature of the assay: cell viability relative to DMSO control (POC); higher = less growth inhibition. The note with it: 1 µM; 72 h. The method, then:
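Primary viability screen in the 3q26 EVI1-high AML cell lines MOLM1 and UCSD/AML1 (1.5e3 cells/well, 384-well), compounds at 1 uM for 72 h. ATP CellTiter-Glo read-out given as percent of viable cells over DMSO control (POC), averaged over duplicates. DMSO was the negative control and 5 uM etoposide the positive control. This mapping covers the MicroSource Spectrum and Selleck anticancer libraries (drug names).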
For `O=c1cc(-c2cccc3c2Sc2ccccc2S3)oc(N2CCOCC2)c1`, the cell viability was 69.4%. `O=C(O)CCCCCCCCCCCC[C@@H]1C=CCC1`: the cell viability worked out at 93.9%. `CS(=O)(=O)CCCCN=C=S`: the cell viability is 84.4%. Turning to `COc1ccc(-c2oc3cc(OC)c(OC)c(OC)c3c(=O)c2OC)cc1OC`, the cell viability amounted to 101%. The same measure for `CC(=O)OCC(=O)[C@@]1(O)CCC2C3CCC4=CC(=O)C=C[C@]4(C)[C@@]3(F)[C@@H](O)C[C@@]21C` (stereo not given in full): 78.1%; for `N#CCNC(=O)c1ccc(-c2ccnc(Nc3ccc(N4CCOCC4)cc3)n2)cc1` [Momelotinib (CYT387)]: 51.4%; for `Cc1nc(N)sc1-c1ccnc(Nc2ccc(N3CCOCC3)cc2)n1`: 46.7%. On to `O=C(O)c1ccccc1`, for which the cell viability was determined as 98.9%. The same measure for `CC(CCC(=O)O)[C@H]1CCC2C3C[C@H](O)[C@@H]4C[C@H](O)CC[C@]4(C)C3CC[C@@]21C` (stereo partly drawn) [alpha-HYDROXYDEOXYCHOLIC ACID]: 107%. Take `CC(C)(C)c1cnc(CSc2cnc(NC(=O)C3CCNCC3)s2)o1`: the cell viability came out at 2.81%.

In the case of `Cc1cc(/C=C/c2ccc3cc(N(C)C)ccc3[n+]2C)c(C)n1-c1ccccc1`, the cell viability worked out at 29.3%. As to `C[C@@H]1CC[C@@]23CCC4(C)[C@@](C=CC5[C@@]6(C)CC[C@H](O)C(C)(C)C6CC[C@]54C)(OC2=O)C3[C@H]1C` (stereo not given in full), the cell viability amounted to 90.8%. In the case of `C=C1C(=O)[C@]23[C@H](CC[C@@H]1[C@@H]2O)[C@]12CO[C@@]3(O)[C@H](O)[C@H]1C(C)(C)CC[C@@H]2O`, the cell viability came out at 94.3%. In the case of `CC1(C)CC2C1CCC1(C)OC2(C)CCC1O` (stereo not given), the cell viability turned out to be 91.4%. The same measure for `CC(C)=CCC/C(C)=C/COc1ccc2ccc(=O)oc2c1`: 92.6%; for `CC(C)(C)NCC(O)c1ccc(O)c(CO)c1` (racemic): 93.2%. As for `O=C(O)c1cc2cc(Cl)ccc2[nH]1`, the cell viability is 98.1%. For `O=C1c2cccc(O)c2C(=O)c2c(O)cccc21`, the cell viability was 104%. For the compound `O=C1c2c(O)cccc2Cc2cccc(O)c21`, the cell viability was 102%. Turning to `O=C1c2c(O)ccc(O)c2C(=O)c2c(NCCNCCO)ccc(NCCNCCO)c21`, the cell viability was 8.27%. `O=C1c2c(O)ccc(O)c2C(=O)c2c(NCCNCCO)ccc(NCCNCCO)c21` [Mitoxantrone Hydrochloride]: the cell viability is 2.15%.

On to `NCCOB(c1ccccc1)c1ccccc1`, for which the cell viability was determined as 117%. As to `CC(C)CCC[C@@H](C)[C@H]1CC[C@H]2[C@@H]3CC(=O)[C@H]4C[C@@H](O)CC[C@]4(C)[C@H]3CC[C@]12C` [5alpha-CHOLESTAN-3beta-OL-6-ONE], the cell viability was determined as 107%. As to `Cc1ccc(C(=O)N(CCCN)[C@@H](c2oc3cc(Cl)ccc3c(=O)c2Cc2ccccc2)C(C)C)cc1`, the cell viability was determined as 13.4%.

As to `Cc1ccc(C(=O)N(CCCN)[C@@H](c2nc3cc(Cl)ccc3c(=O)n2Cc2ccccc2)C(C)C)cc1`, the cell viability turned out to be 15.3%.

On to `CC(=O)O[C@@H]1C[C@H]2C(C)(C)C(=O)CC[C@]2(C)[C@H]2CC[C@@]3(C)[C@H](c4ccoc4)OC(=O)[C@H]4O[C@]43[C@@]21C`, for which the cell viability was found to be 100%. Turning to `CNC(=O)c1ccc(N2C(=S)N(c3ccc(C#N)c(C(F)(F)F)c3)C(=O)C2(C)C)cc1F` [MDV3100 (Enzalutamide)], the cell viability was 102%. The same measure for `CC(C)CC(NC(=O)[C@H](C)N)C(=O)O` (mixture of isomers): 105%; for `COc1cc(C)c(C(=O)Oc2cc(C)c(C(=O)O)c(O)c2C)c(OC)c1C`: 109%.

In the case of `CNS(=O)(=O)c1ccc(NC(=O)c2ccccc2C(=O)O)cc1`, the cell viability amounted to 110%. The same measure for `Nc1nc(=O)c2[nH]c(=O)cnc2[nH]1`: 112%. The same measure for `C[C@]12CCC(=O)C=C1C=C[C@@H]1[C@@H]2CC[C@@]2(C)[C@H]1CC[C@@]21CCC(=O)O1`: 83.2%. With `CN1CCC(CNc2ccc3ncc(-c4cccc(OC(F)(F)F)c4)n3n2)CC1` [SGI-1776 free base], the cell viability was determined as 80%.

On to `O=c1c(O)cc([C@H]2Oc3cc(O)cc(O)c3C[C@H]2O)cc2c([C@H]3Oc4cc(O)cc(O)c4C[C@H]3O)cc(O)c(O)c12`, for which the cell viability came out at 104%.

Regarding `CN1CCN(CCOc2cc(OC3CCOCC3)c3c(Nc4c(Cl)ccc5c4OCO5)ncnc3c2)CC1` [Saracatinib (AZD0530)], the cell viability was determined as 47.7%.

For `C=CC(=O)N1CCC[C@@H](n2nc(-c3ccc(Oc4ccccc4)cc3)c3c(N)ncnc32)C1`, the cell viability turned out to be 60.3%. For the compound `Cc1ccc2c(c1)CC[C@H]1CC(=O)CC[C@]21C`, the cell viability is 104%. In the case of `CC(=O)N1CCCC1C(=O)O` (stereo not given), the cell viability was determined as 108%.

With `CC(=O)N[C@@H](C=O)[C@@H](O)[C@H](O)[C@H](O)CO`, the cell viability amounted to 107%. In the case of `O=C[C@H](O)[C@@H](O)[C@H](O)CO`, the cell viability worked out at 121%.

Regarding `CN(N=O)C(=O)N[C@@H](C=O)[C@@H](O)[C@H](O)[C@H](O)CO` [Streptozotocin (Zanosar)], the cell viability came out at 37.4%.

Regarding `CC(=O)O[C@H]1CC[C@]2(C)[C@H]3CC=C4[C@@H]5CC(C)(C)CC[C@]5(C(=O)O)CC[C@@]4(C)[C@]3(C)CC[C@H]2C1(C)C`, the cell viability is 102%. The same measure for `COC(=O)[C@@]1(C)CCC[C@]2(C)c3ccc(O)c(C(C)C)c3CCC12` (stereo not given in full): 109%; for `COC(=O)c1cc(O)c(=O)c2c(O)c(O)ccc2c1`: 109%; for `Cc1cnc(-c2cnc(NCCNc3ccc(C#N)cn3)nc2-c2ccc(Cl)cc2Cl)[nH]1`: 133%. In the case of `Cc1cc(=O)oc2c(O)c(O)ccc12`, the cell viability is 93.6%.

On to `C=C1CCC(C2CC(=O)OC2=O)C(=O)CCC2C1CC2(C)C` (stereo not given), for which the cell viability was found to be 104%. On to `FC(F)c1nc2ccccc2n1-c1nc(N2CCOCC2)nc(N2CCOCC2)n1`, for which the cell viability is 26.8%. As for `CCOC(=O)c1c(C)cc(O)c(C=O)c1O`, the cell viability worked out at 98.9%. Turning to `CC(=O)/C(=C\c1ccccc1)CC(=O)O`, the cell viability was 118%. `COC(=O)C[C@H]1C(C)(C)C(=O)[C@@H]2CC3=C(CC[C@]4(C)C3=CC(=O)O[C@H]4c3ccoc3)[C@@]1(C)C2=O`: the cell viability was 93.4%. Take `CN1CCN(c2cccc(Nc3nc4c(-c5ccc(S(C)(=O)=O)cc5)cccn4n3)c2)CC1`: the cell viability was found to be 33.3%. As to `CC1=CC2C(CC1=O)C(C)=CCC2C(C)C` (stereo not given), the cell viability was 92.7%.

With `COc1ccc(-c2cc(=O)c3c(OC)c(OC)c(OC)c(OC)c3o2)cc1`, the cell viability is 89.9%. Turning to `CC(=O)/N=c1/sc(S(N)(=O)=O)nn1C`, the cell viability came to 112%. The same measure for `CSCC[C@H](NC=O)C(=O)N[C@@H](Cc1ccccc1)C(=O)O`: 105%; for `CC(=O)O[C@@H]1CC[C@@]2(C)C(C[C@@H](OC(C)=O)[C@@]3(C)C4=CC(=O)O[C@@H](c5ccoc5)[C@]4(C)CCC23)C1(C)C` (stereo partly drawn) [3alpha-ACETOXYDIHYDRODEOXYGEDUNIN]: 82%; for `Nc1ccc(C(=O)Nc2cccc(-c3nc(N4CCOCC4)c4oc5ncccc5c4n3)c2)cn1`: 52.7%. For `Oc1cccc(-c2nc(N3CCOCC3)c3oc4ncccc4c3n2)c1`, the cell viability was found to be 25.7%. `O=c1cc(N2CCOCC2)oc2c(-c3ccccc3)cccc12`: the cell viability worked out at 73.8%.

In the case of `OC[C@H]1O[C@@H](OCCc2ccc(O)cc2)[C@H](O)[C@@H](O)[C@@H]1O`, the cell viability was determined as 107%. Take `CC(=O)O[C@H]1CC[C@]2(C)C3=C(CC[C@H]2C1(C)C)[C@]1(C)CC[C@H]([C@H](C)CCC=C(C)C)[C@@]1(C)CC3`: the cell viability is 94.1%. Consider `CCn1c(-c2nonc2N)nc2c(C#CC(C)(C)O)ncc(OC[C@H]3CCCNC3)c21`, for which the cell viability stood at 54%. In the case of `CCCCC[C@H](CC(=O)O)C(=O)O`, the cell viability was determined as 111%. The same measure for `C[N+](C)(C)CCCCCC[N+](C)(C)C`: 114%; for `CCCCCCCCCCCCCCCCCCCCCCO`: 101%. In the case of `CCCCCCCCCCCCCCCC[N+](C)(C)C`, the cell viability came to 43.7%. For `COc1cc(OC)c(-c2c(OC)cc(OC)cc2OC)c(OC)c1`, the cell viability was determined as 104%. For the compound `CC1CCC2(OC1)OC1CC3C4CCC5C[C@@H](O)CCC5(C)C4=CCC3(C)C1[C@@H]2C` (stereo partly drawn) [3beta-HYDROXYISOALLOSPIROST-9(11)-ENE], the cell viability turned out to be 91.8%. Regarding `CC(=O)Nc1cccc(-n2c(=O)n(C3CC3)c(=O)c3c(Nc4ccc(I)cc4F)n(C)c(=O)c(C)c32)c1`, the cell viability is 27.3%. In the case of `CC(=O)Oc1cc(C)c2c(c1C(OC(C)=O)OC(C)=O)Oc1c(c(C)c(OC(C)=O)c3c1C(OC(C)=O)OC3=O)OC2=O` (stereo not given), the cell viability is 97.6%. Consider `CC(=O)O[C@H]1C[C@@H](OC(C)=O)C(C)(C)C2CC(=O)[C@]3(C)C(CC[C@@]4(C)[C@H](c5ccoc5)OC(=O)[C@H]5O[C@]543)[C@]21C` (stereo not given in full), for which the cell viability was 97.1%. On to `CC(=O)Oc1cc(OC(C)=O)c2c(c1)O[C@H](c1ccc(OC(C)=O)c(OC(C)=O)c1)[C@@H](OC(C)=O)C2`, for which the cell viability was 96.7%. On to `COc1ccc(-c2cc(=O)c3c(O)cc(O)cc3o2)cc1O`, for which the cell viability amounted to 83%. `C=CC(=O)Nc1cccc(Oc2nc(Nc3ccc(N4CCN(C)CC4)cc3OC)ncc2Cl)c1`: the cell viability was 86.3%. Regarding `COc1cc(N2CCC(N3CCN(C)CC3)CC2)ccc1Nc1ncc(Cl)c(Nc2ccccc2S(=O)(=O)C(C)C)n1`, the cell viability amounted to 30.7%. As to `COc1ccc(-c2oc3c(CC=C(C)C)c(O[C@@H]4O[C@H](CO)[C@@H](O)[C@H](O)[C@H]4O)cc(O)c3c(=O)c2O[C@@H]2O[C@@H](C)[C@H](O)[C@@H](O)[C@H]2O)cc1`, the cell viability is 83%. `CC(=O)O[C@H]1CC[C@@]2(C)[C@@H](CC[C@@H]3[C@@H]2CC(=O)[C@]2(C)[C@@H]4[C@H](C[C@@H]32)O[C@]2(CC[C@@H](C)CO2)[C@H]4C)C1`: the cell viability was determined as 88.1%.

For the compound `COc1cc(OC2CCN(C)CC2)ccc1Nc1ncc2c(n1)n(C1CCCC1)c(=O)n2C`, the cell viability was 70.8%. The same measure for `CC[C@@H]1C(=O)N(C)c2cnc(Nc3ccc(C(=O)N[C@H]4CC[C@H](N5CCN(CC6CC6)CC5)CC4)cc3OC)nc2N1C(C)C` [BI6727 (Volasertib)]: 14.5%; for `CC[C@@H]1C(=O)N(C)c2cnc(Nc3ccc(C(=O)NC4CCN(C)CC4)cc3OC)nc2N1C1CCCC1`: 13.2%; for `CCOC(=O)CCCCCCCCCCCCC1C=CCC1` (stereo not given): 103%. Consider `CN1CCN(C(c2ccccc2)c2ccccc2)CC1`, for which the cell viability was 102%.

On to `COC(=O)C1=CO[C@@H](O[C@@H]2O[C@H](CO)[C@@H](O)[C@H](O)[C@H]2O)[C@@H]2[C@@H](C)[C@@H](O)C[C@H]12`, for which the cell viability was 94.9%. The same measure for `CC1(C)CCC[C@]2(C)[C@@H]3[C@H]1[C@@H](O)[C@@]2(C)C[C@H]3O`: 92%.
